# TcdB GH inh: TcdB glycohydrolase inhibition; actives 0.24% (n = 350,000); P18177; inhibition, % at 9.99 µM; TcdB glycohydrolase enzymatic assay, plate reader; in the data active = inhibition above about 10%
# Mtb BioA inh: inhibitors of Mycobacterium tuberculosis BioA enzyme. purified M. tuberculosis BioA enzyme, plate reader. inhibition, % at 9.99 µM. actives 0.096% (n = 360,000); in the data active = inhibition above about 40%; inconclusive = no clear call, values can overlap the other calls
# FadD28 FP inh: inhibitors of Mycobacterium tuberculosis FadD28 bisubstrate binding; FadD28 bisubstrate probe binding, fluorescence polarization; inhibition, % at 12.5 µM; actives 0.22% (n = 360,000); in the data active = inhibition above about 8.5%, passing the limit was not always enough; inconclusive = no clear call, values can overlap the other calls
# RecA intein inh: Mtb RecA intein splicing inhibition. actives 0.75% (n = 290,000). P9WHJ3. cell-free RecA intein splicing, fluorescence. inhibition, % (test concentration not listed); in the data active = inhibition above about 30%; inconclusive = no clear call, values can overlap the other calls;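 note: 0% = vehicle wells and 100% = reference inhibitor control wells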
# Rv3671c inh: inhibits the M. tuberculosis serine protease Rv3671c | P9WHR9 | inhibition, % at 5.96 µM | actives 0.048% (n = 320,000); in the data active = inhibition above about 38%;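 note: extracellular domain of Rv3671c used as enzyme; 0% = enzyme with DMSO and 100% = no enzyme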
# Mtb UGM inh: blocks M. tuberculosis UGM enzyme | purified UGM, fluorescence polarization probe displacement | actives 0.06% (n = 320,000) | P9WIQ1 | inhibition, % at 10 µM; in the data active = inhibition above about 10%, passing the limit was not always enough; inconclusive = no clear call, values can overlap the other calls
# Target sequence (P9WIQ1 whole entry, looked up): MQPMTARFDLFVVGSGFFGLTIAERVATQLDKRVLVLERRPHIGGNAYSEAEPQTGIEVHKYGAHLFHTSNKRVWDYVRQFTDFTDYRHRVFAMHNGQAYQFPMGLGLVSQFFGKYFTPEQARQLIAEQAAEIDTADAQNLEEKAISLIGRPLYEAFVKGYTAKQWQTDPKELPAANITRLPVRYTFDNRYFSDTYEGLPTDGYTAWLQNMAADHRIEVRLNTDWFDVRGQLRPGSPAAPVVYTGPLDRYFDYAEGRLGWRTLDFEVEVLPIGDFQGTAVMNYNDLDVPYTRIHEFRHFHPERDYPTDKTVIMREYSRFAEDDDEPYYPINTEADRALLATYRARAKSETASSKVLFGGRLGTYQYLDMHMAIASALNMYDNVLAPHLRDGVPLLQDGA
# * hit, by the source's call; ? = inconclusive; . = no result given; ! = a repeat was not active. An excerpt weighted towards active compounds, which were near 0.97% of everything screened.
SMILES,TcdB GH inh,Mtb BioA inh,FadD28 FP inh,RecA intein inh,Rv3671c inh,Mtb UGM inh
O=C(Cc1ccncc1)NCC[C@H]1CC[C@H](NC(=O)C2CCOCC2)[C@@H](CO)O1,-0.3,3.8,.,.,.,.
Cc1ccnc(N2C(=O)c3ccccc3C2=O)c1,14.7*,1.8,.,-0.6,-0.8,-1.1
Cc1noc(C)c1NC(=O)N(C)C[C@H]1Oc2ccc(NC(=O)CCN3CCOCC3)cc2C(=O)N([C@@H](C)CO)C[C@H]1C,0.1,-2.1,.,.,.,.
CCOC(=O)c1c(NC(=O)/C=C/C(=O)O)sc(C)c1-c1ccc(C(C)(C)C)cc1,-1.8,.,-5.1,.,-22.5,-2.6
COc1cc(-c2ccc(Nc3ccccc3C(=O)O)c(OC)c2)ccc1Nc1ccccc1C(=O)O,-1.7,2.1,77.6*,.,.,.
CCCCCCCCCCCCCCC[C@@H](O)[C@@H](N)CO,-3.6,-0.7,47.9*,.,.,.
COc1ccc(-c2ccc3[nH]c4c(c3c2)CCN2C(=O)[C@@H]([C@H](C)O)[C@@H](N(C)C(=O)Nc3cc(Cl)cc(Cl)c3)C[C@@H]42)cc1,-0.2,-0.2,40.6*,.,.,.
CCN(C(=O)COC(=O)c1cccnc1SC)C1CCCCC1,14.7*,-0.4,.,.,-2.1,-3.1
O=C(O)c1ccccc1-c1ccc(C=c2sc3nc4cc(Br)cnc4n3c2=O)o1,-0.7,-2.1,12.6*,.,.,.
COc1cccc(C(=O)Nc2ccc3c(c2)C(=O)N(C)[C@@H]2CC[C@H](CC(=O)NCC(F)(F)F)O[C@@H]2CO3)c1,8.8,-0.4,.,.,.,.
CCN(CC)c1nc(N)c2c(N)n(-c3ccccc3C)c(=S)c(C#N)c2c1C#N,.,9.3,8.3*,5.8,11.6,1.8
Cn1cc(S(=O)(=O)CC(=O)N2CCCc3ccccc32)c2ccccc21,11.3*,-0.2,-4.5,1.1,0.1,2.9
Cc1ccc(S(=O)(=O)/N=C2/NC(=O)/C(=C\c3cc(Br)cc(Br)c3O)S2)cc1,.,1.3,50.2*,21.2,.,-35.2
Cc1c(NC(=O)c2ccc(S(=O)(=O)N(C)C)cc2)cccc1-n1cnnn1,-0.7,-0.6,.,.,-6.5,-2.1
C[C@H](CO)N1C[C@H](C)[C@@H](CN(C)CC2CCCCC2)Oc2ccc(NC(=O)CCN3CCOCC3)cc2C1=O,10.4*!,-2.0,-0.1,.,1.5,-0.5
C[C@@H]1CCCCO[C@H](CN(C)C(=O)Nc2ccc3c(c2)OCO3)[C@H](C)CN([C@H](C)CO)C(=O)c2cc(NC(=O)CCCN(C)C)ccc2O1,2.2,1.8,.,.,.,.
O=C(C[C@@H]1C=C[C@H](NS(=O)(=O)c2ccccc2)[C@@H](CO)O1)N1CCC(Cc2ccccc2)CC1,-0.4,.,.,.,.,.
CCOC(=O)CNC(=O)CSc1nnc(C)c(=O)[nH]1,-0.1,.,0.0,4.2,-2.1,-3.3
COc1ccccc1NC(=O)N1CCCCN2[C@@H](CO)[C@@H](c3ccc(C#CC4CC4)cc3)[C@@H]2C1,-0.8,.,.,.,.,.
COc1ccc(C2CC(c3cccs3)=NN2C(=O)c2ccccc2)cc1OC (stereo unspecified),3.0,-0.4,-1.7,1.0,-5.1,-2.1
O=C(NNC(=S)Nc1ccc(Br)cc1)c1ccc(N2CCOCC2)c([N+](=O)[O-])c1,.,0.8,3.8,6.6,7.1,3.3
COC(=O)C(C(=O)OC)C(CC(=O)c1ccc(C)cc1)c1cc(OC)c(OC)c(OC)c1 (stereo unspecified),0.8,-0.4,-3.3,1.0,-10.2,0.4
N#C/C(=C\c1ccc(O)c(O)c1)C(=O)NCCc1ccccc1,-5.6,1.0,11.1*,.,1.8,-2.0
c1ccc(Cc2nnc3n2N=C(c2ccccc2)CS3)cc1,15.7*,.,-0.4,-2.2,2.0,-2.2
CCn1c(CSc2nnc3ccccn23)nc2cc(C(=O)O)ccc21,.,-0.2,13.3*,3.6,26.8,6.0
Cc1ccc(S(=O)(=O)N2CCOCC2)cc1C(=O)NCCCN1CCCC1=O,10.6*,-4.0,0.5,.,.,.
CC(=O)NC1C(=O)N(CCN2CCOCC2)c2ccc(F)cc21 (stereo unspecified),-7.6,.,0.2,40.9*,.,-3.2
COc1ccc(NC(=O)N2CCCCN3[C@@H](CO)[C@H](c4ccc(-c5ccccc5C)cc4)[C@@H]3C2)cc1,.,-1.1,.,.,.,.

# Screening data: PubChem BioAssay, several laboratories
